# Measurements as given in PubChem BioAssay (NCATS).
# Results filed as inconclusive are left out. Entries that show only a call come without a potency. A number with no mark means an inactive call. The source made the active and inactive calls. The call rests on the fitted dose curve; in most records, active means well fitted inhibition curve with a large enough effect; inconclusive means small, poorly fitted or top-dose-only effect; inactive means flat fitted curve, though single readings scatter.
# Experiments:
# [1] = qHTS profiling for inhibitors of Plasmodium falciparum proliferation (AID 504749); on all read-outs here: nearly all actives have a fitted effect of over 60% in size; details: P. falciparum in erythrocytes, SYBR Green DNA, 72 h; for activity, negative = inhibition: at 28.7 µM (top of the series)
# How it was run: (§1)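 Each compound contacts P. falciparum-infected red blood cells for 72 h at 37 C; lysis buffer (Tris, EDTA, saponin, Triton X, SYBR Green I) is added and fluorescence measured next morning; values normalized to controls.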
# [2] = tested on: 3D7; assay: as above; details: P. falciparum in erythrocytes, SYBR Green DNA, 72 h; series mostly up to 28.7 µM
# How it was run: as §1
# [3] = tested on: 7G8; assay: as above; details: P. falciparum in erythrocytes, SYBR Green DNA, 72 h; series mostly up to 28.7 µM
# How it was run: as §1
# [4] = tested on: AA1029; assay: as above; details: P. falciparum in erythrocytes, SYBR Green DNA, 72 h; series mostly up to 28.7 µM
# How it was run: as §1
# [5] = tested on: AS120; assay: as above; details: P. falciparum in erythrocytes, SYBR Green DNA, 72 h; series mostly up to 28.7 µM
# How it was run: as §1
# [6] = tested on: ATS189; assay: as above; details: P. falciparum in erythrocytes, SYBR Green DNA, 72 h; series mostly up to 28.7 µM
# How it was run: as §1
# [7] = tested on: ATS95; assay: as above; details: P. falciparum in erythrocytes, SYBR Green DNA, 72 h; series mostly up to 28.7 µM
# How it was run: as §1
# [8] = tested on: C2A; assay: as above; details: P. falciparum in erythrocytes, SYBR Green DNA, 72 h; series mostly up to 28.7 µM
# How it was run: as §1
# [9] = tested on: CP185; assay: as above; details: P. falciparum in erythrocytes, SYBR Green DNA, 72 h; series mostly up to 28.7 µM
# How it was run: as §1
# [10] = tested on: CP191; assay: as above; details: P. falciparum in erythrocytes, SYBR Green DNA, 72 h; series mostly up to 28.7 µM
# How it was run: as §1
# [11] = tested on: CP192; assay: as above; details: P. falciparum in erythrocytes, SYBR Green DNA, 72 h; series mostly up to 28.7 µM
# How it was run: as §1
# [12] = tested on: CP194; assay: as above; details: P. falciparum in erythrocytes, SYBR Green DNA, 72 h; series mostly up to 28.7 µM
# How it was run: as §1
# [13] = tested on: CP201; assay: as above; details: P. falciparum in erythrocytes, SYBR Green DNA, 72 h; series mostly up to 28.7 µM
# How it was run: as §1
# [14] = tested on: CP203; assay: as above; details: P. falciparum in erythrocytes, SYBR Green DNA, 72 h; series mostly up to 28.7 µM
# How it was run: as §1
# [15] = tested on: CP211; assay: as above; details: P. falciparum in erythrocytes, SYBR Green DNA, 72 h; series mostly up to 28.7 µM
# How it was run: as §1
# [16] = tested on: CP215; assay: as above; details: P. falciparum in erythrocytes, SYBR Green DNA, 72 h; series mostly up to 28.7 µM
# How it was run: as §1
# [17] = tested on: CP217; assay: as above; details: P. falciparum in erythrocytes, SYBR Green DNA, 72 h; series mostly up to 28.7 µM
# How it was run: as §1
# [18] = tested on: CP237; assay: as above; details: P. falciparum in erythrocytes, SYBR Green DNA, 72 h; series mostly up to 28.7 µM
# How it was run: as §1
# [19] = tested on: CP238; assay: as above; details: P. falciparum in erythrocytes, SYBR Green DNA, 72 h; series mostly up to 28.7 µM
# How it was run: as §1
# [20] = tested on: CP247; assay: as above; details: P. falciparum in erythrocytes, SYBR Green DNA, 72 h; series mostly up to 28.7 µM
# How it was run: as §1
# Potency means the concentration at half of the fitted maximal effect.
structure (smiles),measurement,setting,value
CC(/C=C/C=C(\C)C(=O)O[C@@H]1O[C@H](CO[C@@H]2O[C@H](CO)[C@@H](O)[C@H](O)[C@H]2O)[C@@H](O)[C@H](O)[C@H]1O)=C\C=C\C=C(C)\C=C\C=C(/C)C(=O)O[C@@H]1O[C@H](CO[C@@H]2O[C@H](CO)[C@@H](O)[C@H](O)[C@H]2O)[C@@H](O)[C@H](O)[C@H]1O,"activity, negative = inhibition",[1]; parasite line A,7.84%
same,"activity, negative = inhibition",[1]; parasite line B,-1.1%
same,Potency,[2],inactive
same,Potency,[3],inactive
same,Potency,[4],inactive
same,Potency,[5],inactive
same,Potency,[6],inactive
same,Potency,[7],inactive
same,Potency,[8],inactive
same,Potency,[9],inactive
same,Potency,[10],inactive
same,Potency,[11],inactive
same,Potency,[12],inactive
same,Potency,[13],inactive
same,Potency,[14],inactive
same,Potency,[15],inactive
same,Potency,[16],inactive
same,Potency,[17],inactive
same,Potency,[18],inactive
same,Potency,[19],inactive
same,Potency,[20],inactive
CCc1ccc(S(=O)(=O)O)cc1,"activity, negative = inhibition",[1]; parasite line A,-3.46%
same,"activity, negative = inhibition",[1]; parasite line B,4.58%
same,Potency,[2],inactive
same,Potency,[3],inactive
same,Potency,[4],inactive
same,Potency,[5],inactive
same,Potency,[6],inactive
same,Potency,[7],inactive
same,Potency,[8],inactive
same,Potency,[9],inactive
same,Potency,[10],inactive
same,Potency,[11],inactive
same,Potency,[12],inactive
same,Potency,[13],inactive
same,Potency,[14],inactive
same,Potency,[15],inactive
same,Potency,[16],inactive
same,Potency,[17],inactive
same,Potency,[18],inactive
same,Potency,[19],inactive
same,Potency,[20],inactive
C[C@H](O)CN(C)C,"activity, negative = inhibition",[1]; parasite line A,9.28%
same,"activity, negative = inhibition",[1]; parasite line B,3.53%
same,Potency,[2],inactive
same,Potency,[3],inactive
same,Potency,[4],inactive
same,Potency,[5],inactive
same,Potency,[6],inactive
same,Potency,[7],inactive
same,Potency,[8],inactive
same,Potency,[9],inactive
same,Potency,[10],inactive
same,Potency,[11],inactive
same,Potency,[12],inactive
same,Potency,[13],inactive
same,Potency,[14],inactive
same,Potency,[15],inactive
same,Potency,[16],inactive
same,Potency,[17],inactive
same,Potency,[18],inactive
same,Potency,[19],inactive
same,Potency,[20],inactive
c1ccc(-n2cnnn2)cc1,"activity, negative = inhibition",[1]; parasite line A,4.13%
same,"activity, negative = inhibition",[1]; parasite line B,-7.64%
same,Potency,[2],inactive
same,Potency,[3],inactive
same,Potency,[4],inactive
same,Potency,[5],inactive
same,Potency,[6],inactive
same,Potency,[7],inactive
same,Potency,[8],inactive
same,Potency,[9],inactive
same,Potency,[10],inactive
same,Potency,[11],inactive
same,Potency,[12],inactive
same,Potency,[13],inactive
same,Potency,[14],inactive
same,Potency,[15],inactive
same,Potency,[16],inactive
same,Potency,[17],inactive
same,Potency,[18],inactive
same,Potency,[19],inactive
same,Potency,[20],inactive
O=C(O)[C@H]1C(=CCO)O[C@H]2CC(=O)N12,"activity, negative = inhibition",[1]; parasite line A,6.84%
same,"activity, negative = inhibition",[1]; parasite line B,1.77%
same,Potency,[2],inactive
same,Potency,[3],inactive
same,Potency,[4],inactive
same,Potency,[5],inactive
same,Potency,[6],inactive
same,Potency,[7],inactive
same,Potency,[8],inactive
same,Potency,[9],inactive
same,Potency,[10],inactive
same,Potency,[11],inactive
same,Potency,[12],inactive
same,Potency,[13],inactive
same,Potency,[14],inactive
same,Potency,[15],inactive
same,Potency,[16],inactive
same,Potency,[17],inactive
same,Potency,[18],inactive
same,Potency,[19],inactive
same,Potency,[20],inactive
N=C(N)n1cccn1,"activity, negative = inhibition",[1]; parasite line A,-11.6%
same,"activity, negative = inhibition",[1]; parasite line B,1.65%
same,Potency,[2],inactive
same,Potency,[3],inactive
same,Potency,[4],inactive
same,Potency,[5],inactive
same,Potency,[6],inactive
same,Potency,[7],inactive
same,Potency,[8],inactive
same,Potency,[9],inactive
same,Potency,[10],inactive
same,Potency,[11],inactive
same,Potency,[12],inactive
same,Potency,[13],inactive
same,Potency,[14],inactive
same,Potency,[15],inactive
same,Potency,[16],inactive
same,Potency,[17],inactive
same,Potency,[18],inactive
same,Potency,[19],inactive
same,Potency,[20],inactive
CC1=CC(=C(c2ccc(N)cc2)c2ccc(N)cc2)C=CC1=N,Potency,[1]; parasite line A,1.41 µM (active)
same,Potency,[1]; parasite line B,1.26 µM (active)
same,Potency,[2],0.891 µM (active)
same,Potency,[3],5.01 µM (active)
same,Potency,[4],2.24 µM (active)
same,Potency,[5],2.24 µM (active)
same,Potency,[6],2.82 µM (active)
same,Potency,[7],2.82 µM (active)
same,Potency,[8],0.631 µM (active)
same,Potency,[9],3.98 µM (active)
same,Potency,[10],1.78 µM (active)
same,Potency,[11],4.26 µM (active)
same,Potency,[12],3.79 µM (active)
same,Potency,[13],5.36 µM (active)
same,Potency,[14],4.26 µM (active)
same,Potency,[15],4.26 µM (active)
same,Potency,[16],4.78 µM (active)
same,Potency,[17],3.55 µM (active)
same,Potency,[18],3.16 µM (active)
same,Potency,[19],3.55 µM (active)
same,Potency,[20],1.12 µM (active)
O=C1c2ccccc2C(=O)C1c1ccc(F)cc1,"activity, negative = inhibition",[1]; parasite line A,-6.63%
same,"activity, negative = inhibition",[1]; parasite line B,2.77%
same,Potency,[2],inactive
same,Potency,[3],inactive
same,Potency,[4],inactive
same,Potency,[5],inactive
same,Potency,[6],inactive
same,Potency,[7],inactive
same,Potency,[8],inactive
same,Potency,[9],inactive
same,Potency,[10],inactive
same,Potency,[11],inactive
same,Potency,[12],inactive
same,Potency,[13],inactive
same,Potency,[14],inactive
same,Potency,[15],inactive
same,Potency,[16],inactive
same,Potency,[17],inactive
same,Potency,[18],inactive
same,Potency,[19],inactive
same,Potency,[20],inactive
NC(N)=O,"activity, negative = inhibition",[1]; parasite line A,0.0876%
same,"activity, negative = inhibition",[1]; parasite line B,-2.3%
same,Potency,[2],inactive
same,Potency,[3],inactive
same,Potency,[4],inactive
same,Potency,[5],inactive
same,Potency,[6],inactive
same,Potency,[7],inactive
same,Potency,[8],inactive
same,Potency,[9],inactive
same,Potency,[10],inactive
same,Potency,[11],inactive
same,Potency,[12],inactive
same,Potency,[13],inactive
same,Potency,[14],inactive
same,Potency,[15],inactive
same,Potency,[16],inactive
same,Potency,[17],inactive
same,Potency,[18],inactive
same,Potency,[19],inactive
same,Potency,[20],inactive
C=CC(=O)O,"activity, negative = inhibition",[1]; parasite line A,2.32%
same,"activity, negative = inhibition",[1]; parasite line B,10.1%
same,Potency,[2],inactive
same,Potency,[3],inactive
same,Potency,[4],inactive
same,Potency,[5],inactive
same,Potency,[6],inactive
same,Potency,[7],inactive
same,Potency,[8],inactive
same,Potency,[9],inactive
same,Potency,[10],inactive
same,Potency,[11],inactive
same,Potency,[12],inactive
same,Potency,[13],inactive
same,Potency,[14],inactive
same,Potency,[15],inactive
same,Potency,[16],inactive
same,Potency,[17],inactive
same,Potency,[18],inactive
same,Potency,[19],inactive
same,Potency,[20],inactive
FC(F)(F)C(F)(F)C(F)(F)C(F)(F)C(F)(F)C(F)(F)F,"activity, negative = inhibition",[1]; parasite line A,2.24%
same,"activity, negative = inhibition",[1]; parasite line B,2.03%
same,Potency,[2],inactive
same,Potency,[3],inactive
same,Potency,[4],inactive
same,Potency,[5],inactive
same,Potency,[6],inactive
same,Potency,[7],inactive
same,Potency,[8],inactive
same,Potency,[9],inactive
same,Potency,[10],inactive
same,Potency,[11],inactive
same,Potency,[12],inactive
same,Potency,[13],inactive
same,Potency,[14],inactive
same,Potency,[15],inactive
same,Potency,[16],inactive
same,Potency,[17],inactive
same,Potency,[18],inactive
same,Potency,[19],inactive
same,Potency,[20],inactive
c1ccc2ccccc2c1,"activity, negative = inhibition",[1]; parasite line A,8.79%
same,"activity, negative = inhibition",[1]; parasite line B,4.51%
same,Potency,[2],inactive
same,Potency,[3],inactive
same,Potency,[4],inactive
same,Potency,[5],inactive
same,Potency,[6],inactive
same,Potency,[7],inactive
same,Potency,[8],inactive
same,Potency,[9],inactive
same,Potency,[10],inactive
same,Potency,[11],inactive
same,Potency,[12],inactive
same,Potency,[13],inactive
same,Potency,[14],inactive
same,Potency,[15],inactive
same,Potency,[16],inactive
same,Potency,[17],inactive
same,Potency,[18],inactive
same,Potency,[19],inactive
same,Potency,[20],inactive
